The panel holds about 79,000 compounds, 15% with a hit somewhere; the sample as a whole holds those more often. A number with no mark means an inactive call. Activity calls are given as the source filed them. No stated cut-off is given here; in the data, active means growth inhibition above about 70%; inactive means the rest.
test: NCI Yeast Anticancer Drug Screen. Data for the rad50 strain (AID 155);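 further: 0% = growth of vehicle-only cultures of the same strain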; settings: S. cerevisiae rad50 strain growth inhibition; at 50.0 µM; stronger effect = higher value
Method in brief: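 A DNA repair-deficient yeast mutant serves as the test organism; compound-induced growth inhibition is calculated against vehicle-treated cells.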

| Compound | growth inhibition |
| --- | --- |
| C=C(CCC(C)C1CCC2(C)C3=C(CC(O)C12C)C1(C)CCC(O)C(C)(C)C1CC3)C(C)C(=O)O (stereo not given) | 84.1% (active) |
| CC(=O)O[C@H]1CC[C@]2(C)C3=CC[C@]4(C)[C@@H](C(C)=O)CC[C@H]4[C@@]34C=C[C@]2(C1)C1C(=O)OC(=O)C14 (stereo not given in full) | 58.2% |
| CCC1(c2ccc(N3C(=O)c4ccccc4C3=O)cc2)CCC(=O)NC1=O (stereo not given) | -5.4% |
| O=C(NNS(=O)(=O)c1ccccc1)Nc1ccccc1 | -13.4% |
| CCN(CC)CCNc1c(C)ccc2cccnc12 | 33.5% |
| CCOC(=O)CCC(NC(=O)c1ccc(NC(OC)c2nc3cc(C(F)(F)F)ccc3nc2-c2ccccc2)cc1)C(=O)OCC (stereo not given) | 92.8% (active) |
| CCCC(O)C[N+](=O)[O-] (stereo not given) | 48.2% |
| O=C(Nc1cccc(Br)c1)Oc1cccc2cccnc12 | 85.7% (active) |
| C=C1CC(C)(COc2ccc3c(C)c(C)c(=O)oc3c2C)OC1=O (stereo not given) | -23.4% |
| Cc1cc(Br)c(N2C3=C(CC4=C2CCCC4=O)C(=O)CCC3)c(Br)c1 | 96.8% (active) |
| CCN(CC)CC(O)CNc1ccc(C)c2sc3ccccc3c(=O)c12 (stereo not given) | 99.8% (active) |
| COC1/C=C/OC2(C)Oc3c(C)c(O)c4c(c3C2=O)C(=O)C=C(NC(=O)/C(C)=C\C=C\C(C)C(OC=O)C(C)C(O)C(C)C(OC(C)=O)C1C)C4=O (stereo not given) | 47% |
| OC(c1cc2ccccc2o1)c1cc2ccccc2s1 (stereo not given) | 44.2% |
| Nc1nnc(-c2cc([N+](=O)[O-])cc([N+](=O)[O-])c2)o1 | 22.8% |
| CC1SC(=S)N(c2ccc(Cl)cc2)C1=O (stereo not given) | 71% (active) |
| CCCCCCCCCC(=O)NN=C(C)C | 93.1% (active) |
| O=C(/C=C/c1ccccc1)C1(c2ccccc2)CC1 | 79.8% (active) |
| Nc1n[n+](-c2ccccc2)no1 | 61% |
| N#CC(C#N)=C(c1ccccc1)c1ccccc1 | 97.4% (active) |
| CS(=O)(=O)OCCCN(CCCOS(C)(=O)=O)c1ccc(C=Nc2ccc(-c3csc(COc4ccc(Br)cc4Br)n3)cc2)cc1 | 86.3% (active) |

| Compound | growth inhibition |
| --- | --- |
| CSc1ncnc2ncn(C3OC(CO)C(O)C3O)c12 (stereo not given) | 9.65% |
| CNC(=O)c1ccc(OC)cc1C1(O)c2ccccc2CCc2ccccc21 | 58.6% |
| O=[N+]([O-])c1ccc(Oc2c(Cl)cccc2Cl)cc1 | -12.9% |
| CN(C)C(=O)c1ccc(SC(=S)NCc2ccccc2)cc1 | 98.5% (active) |
| CC(C)c1ccc(C(=O)OC2CCCCC2)cc1 | 73.3% (active) |
| O=C(Nc1ccc(C(=O)c2ccccc2)cc1)Nc1ccc(Cl)c(Cl)c1 | 92.5% (active) |
| O=C1c2ccccc2C(=O)c2sc(Nc3ccc(Cl)cc3)nc21 | 90.5% (active) |
| O=C1NC(=O)N(c2ccc([N+](=O)[O-])cc2)C1=O | -0.3% |
| CCN(CC)CCNc1nc(N)c2nc(-c3ccccc3)c(-c3ccccc3)nc2n1 | 95.3% (active) |
| CCCCCCCCOc1ccc(/C=C/C(C)=N/NC(N)=NC)cc1OC | 98.7% (active) |
| CC1=NN(C(=O)c2ccc(Cl)cc2)C(=O)C1N=Nc1ccc(S(=O)(=O)Nc2ncccn2)cc1 (stereo not given) | 55.7% |
| CCOC(=O)C(Br)C(Br)c1cccc([N+](=O)[O-])c1 (stereo not given) | 99.7% (active) |
| Cc1ccccc1N1CCN(c2c3c(nc4ccccc24)CCCCC3)CC1 | 97.2% (active) |
| O=S(=O)(O)SCCNCCCCCC1CCCCC1 | 15.3% |
| CC([N+](=O)[O-])C1(O)C(=O)c2cccc3cccc1c23 (stereo not given) | 64.2% |
| CCS(CC)(CC)CC1CCCC2=CCC(P(=O)(c3ccccc3)c3ccccc3)CC21 (stereo not given) | 87.2% (active) |
| O=C(O)C(CS)Nc1c2ccccc2nc2ccccc12 (stereo not given) | 88.6% (active) |
| CCCCCCCCCCCC1C(C#N)C(=O)NC(=O)C1C#N (stereo not given) | 49.3% |
| O=C(O)CCSSCCCCCS(=O)O | 54.9% |
| CC(C)CNc1cc(Cl)nc(N)n1 | 88% (active) |

test: NCI Yeast Anticancer Drug Screen. Data for the mec2-1 strain (AID 157); settings: S. cerevisiae mec2-1 strain, at 5.0 µM (retest, dose inferred, filed as 0.5), stronger effect = higher value
Method in brief: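 Mutant yeast (mec2-1) grown with compound; growth inhibition relative to vehicle control reported.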

| Compound | growth inhibition |
| --- | --- |
| C=C(CCC(C)C1CCC2(C)C3=C(CC(O)C12C)C1(C)CCC(O)C(C)(C)C1CC3)C(C)C(=O)O (stereo not given) | 15% |
| CC(=O)O[C@H]1CC[C@]2(C)C3=CC[C@]4(C)[C@@H](C(C)=O)CC[C@H]4[C@@]34C=C[C@]2(C1)C1C(=O)OC(=O)C14 (stereo not given in full) | 2% |
| CCC1(c2ccc(N3C(=O)c4ccccc4C3=O)cc2)CCC(=O)NC1=O (stereo not given) | -36% |
| O=C(NNS(=O)(=O)c1ccccc1)Nc1ccccc1 | 17% |
| CCN(CC)CCNc1c(C)ccc2cccnc12 | -4% |
| CCOC(=O)CCC(NC(=O)c1ccc(NC(OC)c2nc3cc(C(F)(F)F)ccc3nc2-c2ccccc2)cc1)C(=O)OCC (stereo not given) | 78% (active) |
| CCCC(O)C[N+](=O)[O-] (stereo not given) | -1% |
| O=C(Nc1cccc(Br)c1)Oc1cccc2cccnc12 | 65% |
| C=C1CC(C)(COc2ccc3c(C)c(C)c(=O)oc3c2C)OC1=O (stereo not given) | 16% |
| Cc1cc(Br)c(N2C3=C(CC4=C2CCCC4=O)C(=O)CCC3)c(Br)c1 | 7% |
| CCN(CC)CC(O)CNc1ccc(C)c2sc3ccccc3c(=O)c12 (stereo not given) | 7% |
| COC1/C=C/OC2(C)Oc3c(C)c(O)c4c(c3C2=O)C(=O)C=C(NC(=O)/C(C)=C\C=C\C(C)C(OC=O)C(C)C(O)C(C)C(OC(C)=O)C1C)C4=O (stereo not given) | 1% |
| OC(c1cc2ccccc2o1)c1cc2ccccc2s1 (stereo not given) | -11% |
| Nc1nnc(-c2cc([N+](=O)[O-])cc([N+](=O)[O-])c2)o1 | -4% |
| CC1SC(=S)N(c2ccc(Cl)cc2)C1=O (stereo not given) | 0% |
| CCCCCCCCCC(=O)NN=C(C)C | -49% |
| O=C(/C=C/c1ccccc1)C1(c2ccccc2)CC1 | -51% |
| Nc1n[n+](-c2ccccc2)no1 | 16% |
| N#CC(C#N)=C(c1ccccc1)c1ccccc1 | 13% |
| CS(=O)(=O)OCCCN(CCCOS(C)(=O)=O)c1ccc(C=Nc2ccc(-c3csc(COc4ccc(Br)cc4Br)n3)cc2)cc1 | 6% |

| Compound | growth inhibition |
| --- | --- |
| CSc1ncnc2ncn(C3OC(CO)C(O)C3O)c12 (stereo not given) | -15% |
| CNC(=O)c1ccc(OC)cc1C1(O)c2ccccc2CCc2ccccc21 | 34% |
| O=[N+]([O-])c1ccc(Oc2c(Cl)cccc2Cl)cc1 | -13% |
| CN(C)C(=O)c1ccc(SC(=S)NCc2ccccc2)cc1 | 0% |
| CC(C)c1ccc(C(=O)OC2CCCCC2)cc1 | 8% |
| O=C(Nc1ccc(C(=O)c2ccccc2)cc1)Nc1ccc(Cl)c(Cl)c1 | 9% |
| O=C1c2ccccc2C(=O)c2sc(Nc3ccc(Cl)cc3)nc21 | 84% (active) |
| O=C1NC(=O)N(c2ccc([N+](=O)[O-])cc2)C1=O | 8% |
| CCN(CC)CCNc1nc(N)c2nc(-c3ccccc3)c(-c3ccccc3)nc2n1 | -3% |
| CCCCCCCCOc1ccc(/C=C/C(C)=N/NC(N)=NC)cc1OC | 98% (active) |
| CC1=NN(C(=O)c2ccc(Cl)cc2)C(=O)C1N=Nc1ccc(S(=O)(=O)Nc2ncccn2)cc1 (stereo not given) | 4% |
| CCOC(=O)C(Br)C(Br)c1cccc([N+](=O)[O-])c1 (stereo not given) | 93% (active) |
| Cc1ccccc1N1CCN(c2c3c(nc4ccccc24)CCCCC3)CC1 | 7% |
| O=S(=O)(O)SCCNCCCCCC1CCCCC1 | 27% |
| CC([N+](=O)[O-])C1(O)C(=O)c2cccc3cccc1c23 (stereo not given) | 0% |
| CCS(CC)(CC)CC1CCCC2=CCC(P(=O)(c3ccccc3)c3ccccc3)CC21 (stereo not given) | 18% |
| O=C(O)C(CS)Nc1c2ccccc2nc2ccccc12 (stereo not given) | 10% |
| CCCCCCCCCCCC1C(C#N)C(=O)NC(=O)C1C#N (stereo not given) | 90% (active) |
| O=C(O)CCSSCCCCCS(=O)O | 4% |
| CC(C)CNc1cc(Cl)nc(N)n1 | 4% |

— PubChem BioAssay (NCI)
